Reference: ChEMBL document CHEMBL1961873, “Compounds: GSK PKIS; Assays: Nanosyn kinase panel” (2012)

Experiments:
[1] = molecular target: Calcium/calmodulin-dependent protein kinase type II subunit alpha (Homo sapiens) (UniProt Q9UQM7); conditions: at 1 µM;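 note: reported value is a mean percent inhibition of CAMK2A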
[2] = molecular target: Calcium/calmodulin-dependent protein kinase type II subunit delta (Homo sapiens) (UniProt Q13557); conditions: at 0.1 µM
[3] = molecular target: Calcium/calmodulin-dependent protein kinase type II subunit delta (Homo sapiens) (UniProt Q13557); conditions: at 1 µM
[4] = molecular target: T1, Calcium/calmodulin-dependent protein kinase type IV (Homo sapiens) (UniProt Q16566); conditions: at 0.1 µM
T1 sequence (whole entry): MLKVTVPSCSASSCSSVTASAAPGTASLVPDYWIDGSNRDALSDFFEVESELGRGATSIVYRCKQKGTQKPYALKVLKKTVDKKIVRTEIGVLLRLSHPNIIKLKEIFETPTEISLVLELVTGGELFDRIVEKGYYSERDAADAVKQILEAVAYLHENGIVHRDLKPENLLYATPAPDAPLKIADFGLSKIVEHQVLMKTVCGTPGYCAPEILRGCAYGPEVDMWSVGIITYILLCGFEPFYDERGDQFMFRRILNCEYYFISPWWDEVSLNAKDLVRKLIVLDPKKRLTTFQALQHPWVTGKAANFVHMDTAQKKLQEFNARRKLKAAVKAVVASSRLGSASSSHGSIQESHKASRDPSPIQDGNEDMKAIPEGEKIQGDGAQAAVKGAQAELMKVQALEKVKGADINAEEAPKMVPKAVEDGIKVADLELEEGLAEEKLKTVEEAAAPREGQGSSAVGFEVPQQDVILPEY

[5] = molecular target: T1, Calcium/calmodulin-dependent protein kinase type IV (Homo sapiens); conditions: at 1 µM
[6] = molecular target: T2, Serine/threonine-protein kinase Chk1 (Homo sapiens) (UniProt O14757); conditions: at 0.1 µM
T2 sequence (whole entry): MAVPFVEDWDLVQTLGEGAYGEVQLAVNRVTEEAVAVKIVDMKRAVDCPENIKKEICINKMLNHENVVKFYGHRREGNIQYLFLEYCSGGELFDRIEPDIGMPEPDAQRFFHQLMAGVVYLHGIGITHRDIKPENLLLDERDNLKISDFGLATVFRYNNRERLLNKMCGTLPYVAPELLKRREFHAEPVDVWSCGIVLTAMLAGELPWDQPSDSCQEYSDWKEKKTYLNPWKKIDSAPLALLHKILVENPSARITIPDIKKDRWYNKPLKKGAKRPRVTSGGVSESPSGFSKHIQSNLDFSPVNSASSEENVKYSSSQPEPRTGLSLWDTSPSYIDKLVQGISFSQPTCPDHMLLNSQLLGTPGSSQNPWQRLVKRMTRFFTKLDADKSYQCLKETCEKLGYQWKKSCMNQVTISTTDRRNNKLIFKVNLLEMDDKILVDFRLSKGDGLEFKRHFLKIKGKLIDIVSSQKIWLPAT

[7] = molecular target: T2, Serine/threonine-protein kinase Chk1 (Homo sapiens); conditions: at 1 µM
[8] = molecular target: Serine/threonine-protein kinase Chk2 (Homo sapiens) (UniProt O96017); conditions: at 0.1 µM
[9] = molecular target: Serine/threonine-protein kinase Chk2 (Homo sapiens) (UniProt O96017); conditions: at 1 µM
[10] = molecular target: Death-associated protein kinase 1 (Homo sapiens) (UniProt P53355); conditions: at 0.1 µM
[11] = molecular target: Death-associated protein kinase 1 (Homo sapiens) (UniProt P53355); conditions: at 1 µM
[12] = molecular target: T3, Serine/threonine-protein kinase DCLK2 (Homo sapiens) (UniProt Q8N568); conditions: at 0.1 µM
T3 sequence (whole entry): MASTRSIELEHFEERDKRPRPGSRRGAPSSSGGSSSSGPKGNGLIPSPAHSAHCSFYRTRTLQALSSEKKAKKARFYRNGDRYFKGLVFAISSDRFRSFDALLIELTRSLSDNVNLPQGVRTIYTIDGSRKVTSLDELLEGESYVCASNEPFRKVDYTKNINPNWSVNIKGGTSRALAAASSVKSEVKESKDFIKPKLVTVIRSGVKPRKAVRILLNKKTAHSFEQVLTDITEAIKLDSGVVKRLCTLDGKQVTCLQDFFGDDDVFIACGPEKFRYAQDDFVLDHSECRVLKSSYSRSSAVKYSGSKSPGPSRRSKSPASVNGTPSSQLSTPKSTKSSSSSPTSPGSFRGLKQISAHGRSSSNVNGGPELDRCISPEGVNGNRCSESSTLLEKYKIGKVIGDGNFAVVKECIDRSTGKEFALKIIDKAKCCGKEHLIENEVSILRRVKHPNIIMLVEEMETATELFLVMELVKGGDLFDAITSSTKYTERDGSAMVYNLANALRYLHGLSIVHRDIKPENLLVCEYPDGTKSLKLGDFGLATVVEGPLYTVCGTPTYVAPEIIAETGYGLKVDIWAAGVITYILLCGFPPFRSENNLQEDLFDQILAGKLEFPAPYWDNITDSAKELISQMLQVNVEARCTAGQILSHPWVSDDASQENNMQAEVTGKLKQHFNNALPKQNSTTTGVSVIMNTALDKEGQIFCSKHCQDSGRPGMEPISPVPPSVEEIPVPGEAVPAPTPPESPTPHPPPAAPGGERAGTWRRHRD

[13] = molecular target: T3, Serine/threonine-protein kinase DCLK2 (Homo sapiens); conditions: at 1 µM
[14] = molecular target: MAP kinase-activated protein kinase 2 (Homo sapiens) (UniProt P49137); conditions: at 0.1 µM
[15] = molecular target: MAP kinase-activated protein kinase 2 (Homo sapiens) (UniProt P49137); conditions: at 1 µM
[16] = molecular target: MAP kinase-activated protein kinase 3 (Homo sapiens) (UniProt Q16644); conditions: at 0.1 µM
[17] = molecular target: MAP kinase-activated protein kinase 3 (Homo sapiens) (UniProt Q16644); conditions: at 1 µM
[18] = molecular target: Serine/threonine-protein kinase MARK1 (Homo sapiens) (UniProt Q9P0L2); conditions: at 0.1 µM
[19] = molecular target: Serine/threonine-protein kinase MARK1 (Homo sapiens) (UniProt Q9P0L2); conditions: at 1 µM
[20] = molecular target: MAP/microtubule affinity-regulating kinase 3 (Homo sapiens) (UniProt P27448); conditions: at 0.1 µM;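 note: mean percent inhibition of MARK3 kinase activity, measured within the GSK PKIS screening panel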
Sequence of MAP/microtubule affinity-regulating kinase 3 (Homo sapiens) (P27448 whole entry, looked up): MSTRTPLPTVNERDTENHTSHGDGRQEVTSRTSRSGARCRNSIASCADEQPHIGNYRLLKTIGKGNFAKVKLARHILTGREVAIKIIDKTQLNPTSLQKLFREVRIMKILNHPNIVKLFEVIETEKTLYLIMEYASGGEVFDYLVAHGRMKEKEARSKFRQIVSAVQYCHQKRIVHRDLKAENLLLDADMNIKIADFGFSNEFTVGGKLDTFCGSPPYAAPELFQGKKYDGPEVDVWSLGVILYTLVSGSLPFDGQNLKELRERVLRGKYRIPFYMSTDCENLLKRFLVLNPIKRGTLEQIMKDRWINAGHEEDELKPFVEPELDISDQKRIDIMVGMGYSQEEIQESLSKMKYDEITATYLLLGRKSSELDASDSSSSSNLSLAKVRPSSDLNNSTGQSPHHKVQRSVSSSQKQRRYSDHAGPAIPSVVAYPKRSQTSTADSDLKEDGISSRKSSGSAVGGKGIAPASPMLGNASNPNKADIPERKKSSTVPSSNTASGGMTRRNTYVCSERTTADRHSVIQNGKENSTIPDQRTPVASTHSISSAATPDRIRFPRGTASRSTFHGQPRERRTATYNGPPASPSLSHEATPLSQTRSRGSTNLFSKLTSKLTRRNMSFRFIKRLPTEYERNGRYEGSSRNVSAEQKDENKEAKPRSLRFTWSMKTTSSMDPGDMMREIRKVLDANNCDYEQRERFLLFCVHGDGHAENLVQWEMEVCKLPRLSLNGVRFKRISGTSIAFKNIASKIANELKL

Sequence of Serine/threonine-protein kinase Chk2 (Homo sapiens) (O96017 whole entry): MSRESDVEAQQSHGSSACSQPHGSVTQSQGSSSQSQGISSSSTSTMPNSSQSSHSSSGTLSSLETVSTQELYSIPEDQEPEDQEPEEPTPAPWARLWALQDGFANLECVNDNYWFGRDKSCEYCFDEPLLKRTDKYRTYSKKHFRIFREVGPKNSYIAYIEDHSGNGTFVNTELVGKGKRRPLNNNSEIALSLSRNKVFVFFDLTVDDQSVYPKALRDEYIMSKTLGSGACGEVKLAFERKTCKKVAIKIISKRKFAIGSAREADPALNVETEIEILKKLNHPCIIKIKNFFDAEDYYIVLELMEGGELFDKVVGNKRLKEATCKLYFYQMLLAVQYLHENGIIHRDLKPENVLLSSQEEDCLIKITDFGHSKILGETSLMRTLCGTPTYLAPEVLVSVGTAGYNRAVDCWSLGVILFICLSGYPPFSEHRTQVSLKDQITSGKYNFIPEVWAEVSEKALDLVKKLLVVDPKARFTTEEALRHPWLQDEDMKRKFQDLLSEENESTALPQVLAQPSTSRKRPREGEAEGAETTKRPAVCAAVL
Sequence of Death-associated protein kinase 1 (Homo sapiens) (P53355 whole entry, looked up): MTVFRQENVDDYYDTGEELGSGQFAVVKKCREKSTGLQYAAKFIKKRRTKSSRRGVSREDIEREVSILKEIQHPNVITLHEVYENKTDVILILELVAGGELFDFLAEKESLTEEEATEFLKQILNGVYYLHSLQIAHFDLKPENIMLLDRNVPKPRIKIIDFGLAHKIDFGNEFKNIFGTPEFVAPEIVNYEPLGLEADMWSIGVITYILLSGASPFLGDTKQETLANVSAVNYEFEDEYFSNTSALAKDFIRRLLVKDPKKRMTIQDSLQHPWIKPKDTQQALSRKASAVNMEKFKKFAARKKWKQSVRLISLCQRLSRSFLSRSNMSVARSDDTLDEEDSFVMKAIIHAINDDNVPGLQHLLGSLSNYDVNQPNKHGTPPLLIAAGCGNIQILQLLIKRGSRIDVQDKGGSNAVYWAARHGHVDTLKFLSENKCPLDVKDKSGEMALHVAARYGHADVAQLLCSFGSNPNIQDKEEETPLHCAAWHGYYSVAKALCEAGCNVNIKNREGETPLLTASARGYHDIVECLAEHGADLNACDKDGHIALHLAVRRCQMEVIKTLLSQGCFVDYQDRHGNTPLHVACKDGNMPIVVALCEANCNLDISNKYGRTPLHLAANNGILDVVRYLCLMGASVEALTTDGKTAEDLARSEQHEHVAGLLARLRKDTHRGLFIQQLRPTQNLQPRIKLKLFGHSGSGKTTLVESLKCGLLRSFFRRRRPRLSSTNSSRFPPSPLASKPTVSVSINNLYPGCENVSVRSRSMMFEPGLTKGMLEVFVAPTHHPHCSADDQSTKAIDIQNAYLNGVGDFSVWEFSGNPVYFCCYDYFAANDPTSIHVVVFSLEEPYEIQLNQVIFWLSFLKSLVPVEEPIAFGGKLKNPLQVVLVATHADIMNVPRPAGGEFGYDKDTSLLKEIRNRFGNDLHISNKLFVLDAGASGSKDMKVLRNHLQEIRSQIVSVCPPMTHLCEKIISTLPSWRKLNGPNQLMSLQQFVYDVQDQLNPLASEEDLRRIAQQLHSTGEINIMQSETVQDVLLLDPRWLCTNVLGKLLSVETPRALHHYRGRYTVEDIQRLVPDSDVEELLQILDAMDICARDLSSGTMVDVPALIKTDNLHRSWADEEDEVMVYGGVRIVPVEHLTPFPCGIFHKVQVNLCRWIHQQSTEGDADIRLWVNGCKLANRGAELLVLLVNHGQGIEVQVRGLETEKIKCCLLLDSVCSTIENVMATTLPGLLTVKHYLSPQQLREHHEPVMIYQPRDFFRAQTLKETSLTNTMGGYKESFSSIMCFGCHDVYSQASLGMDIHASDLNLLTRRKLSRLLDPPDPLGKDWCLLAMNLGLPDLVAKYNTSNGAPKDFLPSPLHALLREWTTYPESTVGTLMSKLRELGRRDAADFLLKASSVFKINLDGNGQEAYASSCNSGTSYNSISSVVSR
Sequence of Serine/threonine-protein kinase MARK1 (Homo sapiens) (Q9P0L2 whole entry, looked up): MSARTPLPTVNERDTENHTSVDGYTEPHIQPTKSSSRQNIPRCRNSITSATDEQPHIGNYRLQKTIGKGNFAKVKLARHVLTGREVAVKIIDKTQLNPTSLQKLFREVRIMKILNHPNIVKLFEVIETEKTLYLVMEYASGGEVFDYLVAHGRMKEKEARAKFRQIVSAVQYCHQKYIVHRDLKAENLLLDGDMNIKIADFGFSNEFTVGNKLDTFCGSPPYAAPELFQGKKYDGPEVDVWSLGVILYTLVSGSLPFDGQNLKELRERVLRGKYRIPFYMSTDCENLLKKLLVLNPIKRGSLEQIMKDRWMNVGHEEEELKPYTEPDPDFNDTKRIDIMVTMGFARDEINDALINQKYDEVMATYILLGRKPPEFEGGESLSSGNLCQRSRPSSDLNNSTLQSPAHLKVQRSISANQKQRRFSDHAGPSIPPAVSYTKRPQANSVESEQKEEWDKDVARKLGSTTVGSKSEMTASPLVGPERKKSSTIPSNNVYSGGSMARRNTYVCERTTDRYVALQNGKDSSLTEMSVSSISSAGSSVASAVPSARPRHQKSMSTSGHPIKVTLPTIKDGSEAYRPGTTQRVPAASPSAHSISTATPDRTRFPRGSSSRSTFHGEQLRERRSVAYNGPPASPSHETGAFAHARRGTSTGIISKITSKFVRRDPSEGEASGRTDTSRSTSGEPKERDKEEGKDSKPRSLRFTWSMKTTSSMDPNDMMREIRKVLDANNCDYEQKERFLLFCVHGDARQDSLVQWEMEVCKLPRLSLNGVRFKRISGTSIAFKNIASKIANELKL
Sequence of Calcium/calmodulin-dependent protein kinase type II subunit alpha (Homo sapiens) (Q9UQM7 whole entry): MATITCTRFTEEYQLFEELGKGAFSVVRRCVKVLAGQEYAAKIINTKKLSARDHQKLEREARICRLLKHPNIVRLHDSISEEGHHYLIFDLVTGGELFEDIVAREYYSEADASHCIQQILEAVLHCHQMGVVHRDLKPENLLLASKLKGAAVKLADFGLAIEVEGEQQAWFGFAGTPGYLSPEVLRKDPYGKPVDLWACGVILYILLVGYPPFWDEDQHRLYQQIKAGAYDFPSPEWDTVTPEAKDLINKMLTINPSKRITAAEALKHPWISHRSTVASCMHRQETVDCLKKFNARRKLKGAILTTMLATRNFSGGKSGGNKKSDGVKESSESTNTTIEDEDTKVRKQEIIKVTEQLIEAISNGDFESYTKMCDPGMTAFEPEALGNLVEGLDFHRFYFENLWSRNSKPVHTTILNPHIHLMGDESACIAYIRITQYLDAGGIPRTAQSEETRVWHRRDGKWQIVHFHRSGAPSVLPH
Sequence of MAP kinase-activated protein kinase 2 (Homo sapiens) (P49137 whole entry, looked up): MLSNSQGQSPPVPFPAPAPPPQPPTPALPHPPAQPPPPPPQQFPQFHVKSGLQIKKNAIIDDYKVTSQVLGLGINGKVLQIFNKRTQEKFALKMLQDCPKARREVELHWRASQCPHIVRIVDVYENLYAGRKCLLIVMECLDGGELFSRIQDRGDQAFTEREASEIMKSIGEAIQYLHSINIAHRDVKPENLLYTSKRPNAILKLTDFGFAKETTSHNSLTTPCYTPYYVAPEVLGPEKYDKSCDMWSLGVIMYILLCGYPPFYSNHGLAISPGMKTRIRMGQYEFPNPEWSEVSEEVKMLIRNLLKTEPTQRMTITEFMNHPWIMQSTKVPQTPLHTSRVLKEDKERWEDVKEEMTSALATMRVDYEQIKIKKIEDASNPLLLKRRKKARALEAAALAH
Sequence of MAP kinase-activated protein kinase 3 (Homo sapiens) (Q16644 whole entry, looked up): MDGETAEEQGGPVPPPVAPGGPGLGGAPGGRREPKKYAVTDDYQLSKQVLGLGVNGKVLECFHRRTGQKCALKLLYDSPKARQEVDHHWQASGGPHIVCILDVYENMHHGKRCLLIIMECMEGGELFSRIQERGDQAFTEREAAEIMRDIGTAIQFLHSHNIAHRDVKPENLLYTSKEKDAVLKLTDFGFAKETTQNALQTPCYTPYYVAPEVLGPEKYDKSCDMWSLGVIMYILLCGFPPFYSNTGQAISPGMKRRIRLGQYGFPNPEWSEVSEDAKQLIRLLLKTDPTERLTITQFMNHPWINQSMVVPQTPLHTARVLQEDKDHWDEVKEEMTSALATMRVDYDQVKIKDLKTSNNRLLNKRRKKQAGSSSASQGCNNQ

Row | Structure (SMILES) | inhibition [1] [%] | inhibition [2] [%] | inhibition [3] [%] | inhibition [4] [%] | inhibition [5] [%] | inhibition [6] [%] | inhibition [7] [%] | inhibition [8] [%] | inhibition [9] [%] | inhibition [10] [%] | inhibition [11] [%] | inhibition [12] [%] | inhibition [13] [%] | inhibition [14] [%] | inhibition [15] [%] | inhibition [16] [%] | inhibition [17] [%] | inhibition [18] [%] | inhibition [19] [%] | inhibition [20] [%]
1 | COc1cccc(-n2ncc3c(N/N=C/c4ccc(F)cc4)ncnc32)c1 | 3.26 | 3.08 | 3.49 | -2.69 | -2.57 | 2.07 | 5.65 | 2.49 | 3.64 | 4.6 | 5.45 | 1.07 | 0.2 | 1.96 | 2.72 | 3.14 | 3.2 | 3.33 | 5.14 | 4.91
2 | CNC(=O)c1cc(-c2ccc(F)cc2)cc(-c2ccc(S(=O)(=O)N3CCCC3)cc2)c1N | 1.06 | 3.1 | 3.89 | -1.57 | 1.17 | 8.01 | 11.8 | 6.61 | 8.16 | 10.6 | 9.63 | -1.53 | -0.01 | 4.47 | 5.35 | 7.55 | 9.54 | 2.14 | 3.58 | 1.73
3 | COc1ccc(-c2cc3c(N)ncnc3o2)cc1 | -0.48 | -0.8 | -0.85 | 0.63 | -1.72 | 0.13 | 2.78 | -1.09 | 3.25 | -1.84 | -3.05 | -1.82 | 0.37 | -1.21 | -0.76 | -1.27 | -1.91 | 0.03 | 2.81 | -1.55
4 | CCN1CCC(CC(=O)Nc2n[nH]c3nnc(-c4cccc(F)c4F)cc23)CC1 | -0.76 | 2.44 | 0.77 | 2.76 | -0.58 | 1.72 | -1.03 | 1.92 | 0.24 | 3.62 | 3.28 | -0.85 | 1.18 | 1.15 | 0.52 | 1.74 | 0.62 | 1.89 | 2.48 | 2.14
5 | FC(F)(F)c1cccc(-c2nn3ncccc3c2-c2ccnc(Nc3ccc4c(c3)OCCO4)n2)c1 | 2.43 | 1.59 | 3.33 | 0.49 | 0.92 | 1.89 | 2.98 | 1.74 | 3.43 | 2.28 | 4.46 | 0.29 | -0.51 | 0.54 | 0.88 | 12.3 | 31.9 | 2.64 | 3.63 | 2.14
